Experimental findings from PubChem BioAssay (Tox21) are described below.

Molecules are shown by their SMILES. “And” between values parts separate entries of the source, which are not always exact repeats. Identical values can stand only once. Results filed as inconclusive are left out. Where a call stands in place of a potency, no number is given. Where a structure was tested more than once in an assay, its records may differ in their call. The source made the active and inactive calls. Unless noted, calls follow the shape of the full dose curve.

Chain of Estrogen receptor beta (Homo sapiens) (Q92731 whole entry, looked up): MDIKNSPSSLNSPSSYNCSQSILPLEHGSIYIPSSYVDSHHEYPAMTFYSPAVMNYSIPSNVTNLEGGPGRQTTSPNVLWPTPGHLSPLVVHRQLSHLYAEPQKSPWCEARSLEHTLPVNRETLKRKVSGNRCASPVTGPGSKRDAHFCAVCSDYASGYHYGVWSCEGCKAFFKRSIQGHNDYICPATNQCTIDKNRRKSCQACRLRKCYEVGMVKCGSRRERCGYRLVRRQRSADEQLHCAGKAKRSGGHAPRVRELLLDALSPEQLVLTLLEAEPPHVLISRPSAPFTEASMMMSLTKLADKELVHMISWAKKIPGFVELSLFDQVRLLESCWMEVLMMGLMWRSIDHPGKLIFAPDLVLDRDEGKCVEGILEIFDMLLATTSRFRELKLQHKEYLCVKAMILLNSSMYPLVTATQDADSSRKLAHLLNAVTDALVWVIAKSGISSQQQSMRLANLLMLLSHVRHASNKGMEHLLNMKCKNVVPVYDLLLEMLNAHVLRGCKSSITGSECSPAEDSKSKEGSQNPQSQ

Tested on in one assay: not listed separately
Briefly: qHTS assay to identify small molecule antagonists of the sonic hedgehog signaling (Shh) pathway (AID 1259369). Also: nearly all actives have a fitted effect of over 45% in size. Also: potency is read from the fitted curve at half-maximal effect. To be noted: NIH/3T3 Gli1-Luc reporter, Shh antagonist, luminescence 24 h; series mostly up to 92.4 µM. An outline of the steps: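 NIH/3T3-derived Gli1-Luc reporter cells plated 4 h, dosed with compound, then stimulated with conditioned medium for 24 h at 37 C. Firefly luciferase luminescence read after 30 min with detection reagent at room temperature.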
Background: qHTS replaces the single test concentration by a dilution series.
With `O=C(OCC(COC(=O)c1ccccc1)(COC(=O)c1ccccc1)COC(=O)c1ccccc1)c1ccccc1`, the Potency result was “inactive”.
Same read-out and setting: next, `Cc1cc(N)c(S(=O)(=O)O)cc1Cl`: “inactive”.
As for `CCN(CC)CCNC(=O)c1c(C)[nH]c(/C=C2\C(=O)Nc3ccc(F)cc32)c1C`, the Potency is 3.35 µM (active).
Still for that read-out and setting: the figure for `CC(C)(C)c1ccc(C(=O)CCCN2CCC(OC(c3ccccc3)c3ccccc3)CC2)cc1` is 11.9 µM (active); for `O=c1cc(-c2ccc(O)cc2)oc2cc(O)cc(O)c12` it is “inactive and 30.6 µM (active)”; for `CO[Si](CCCNc1ccccc1)(OC)OC` it is “inactive”.
Consider `C=C(C)C(=O)OCC(O)COc1ccc(C(C)(C)c2ccc(OCC(O)COC(=O)C(=C)C)cc2)cc1` (stereo unspecified), for which the Potency was 48.6 µM (active).
On the same count and under the same terms, the entry for `CCCCCCCC(=O)[O-].CCCCCCCC(=O)[O-].[Zn+2]` is “inactive”; for `C/C=C(\C)C(=O)OCc1ccccc1` it is “inactive”; for `O=C(O)c1c(Cl)cccc1Cl` it is “inactive”.
As for `CC(C)(C)c1ccc(C(=O)O)cc1`, the Potency entry was “inactive”.
On to `Cc1cccc(N(C)C(=S)Oc2ccc3c(c2)C2CCC3C2)c1` (stereo unspecified), for which the Potency result was “inactive”.
With `O=C(Nc1cccc(Cl)c1)OCC#CCCl`, the Potency is 5.45 µM (active).
Still for that read-out and setting: the entry for `CN(C)[C@@H]1C(=O)C(C(N)=O)=C(O)[C@@]2(O)C(=O)C3=C(O)c4c(O)cccc4C[C@H]3C[C@@H]12` is “inactive”.
`Oc1cccc2cc3cccc(O)c3c(O)c12`: the Potency entry was “inactive”.
As for `Oc1ccc2cc(SSc3ccc4cc(O)ccc4c3)ccc2c1`, the Potency is 19.4 µM (active) and 21.7 µM (active).
Regarding `CCCCCOC(=O)CCCC`, the Potency result is “inactive”.
On to `C1CCCC1`, for which the Potency result was “inactive”.
Regarding `CCCC/C=C/CCCCO`, the Potency result was “inactive”.
As to `CCCCCCCC/C=C\CCCCCCCCOCCO`, the Potency is 14.1 µM (active).
Turning to `Nc1c(Cl)cc(Cl)cc1Cl`, the Potency entry is “inactive”.
The same measure, in the same setting: the entry for `Nc1ccc2cc(S(=O)(=O)O)cc(O)c2c1N=Nc1ccccc1C(F)(F)F` is “inactive”.
The same measure, in the same setting: next, `COc1cccc(N)c1`: “inactive”.
Still for that read-out and setting: the figure for `[Cl][Au]([Cl])[Cl]` is 0.172 µM (active).
Take `COc1cc(-c2ccc(N=C=O)c(OC)c2)ccc1N=C=O`: the Potency result was “inactive”.
Still for that read-out and setting: next, `C[n+]1ccn(Cc2ccccc2)c1`: “inactive”.
On to `CSc1cnc(C)cn1`, for which the Potency result was “inactive”.
On the same count and under the same terms, next, `Clc1ccccc1C(c1ccccc1)(c1ccccc1)n1ccnc1`: 13.3 µM (active).
Turning to `CC(C)CCCCCCCCCCCCCCC(=O)O`, the Potency entry was “inactive”.
Same read-out and setting: next, `CCC(Cl)C(Cl)C(Cl)CC(Cl)C(Cl)C(C)Cl` (stereo unspecified): “inactive”.
As to `O=C1c2ccccc2Cc2ccccc21`, the Potency entry was “inactive”.

For the next assay, the target named is Estrogen receptor beta (Homo sapiens) (UniProt Q92731). Briefly: qHTS assay to identify small molecule agonists of the estrogen receptor beta (ER-beta) signaling pathway (AID 1259377; active = well fitted activation curve with a large enough effect in the signal ratio in the repeat runs, not every such curve was filed as active; the % refers to the signal ratio). To be noted: ER-beta-UAS-bla HEK293T, beta-lactamase FRET ratio, 16 h; series mostly up to 92.4 µM. An outline of the steps:
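Screening used GripTite ER-beta-UAS-bla cells held in 2% charcoal-stripped FBS medium. After overnight (16 hr) compound incubation at 37C, beta-lactamase activity was detected with a FRET substrate by fluorescence.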
Take `O=C(OCC(COC(=O)c1ccccc1)(COC(=O)c1ccccc1)COC(=O)c1ccccc1)c1ccccc1`: the Potency result was “inactive”.
Consider `Cc1cc(N)c(S(=O)(=O)O)cc1Cl`, for which the Potency entry is “inactive”.
On the same count and under the same terms, next, `CC(C)(C)c1ccc(C(=O)CCCN2CCC(OC(c3ccccc3)c3ccccc3)CC2)cc1`: “inactive”; `CCCCCCCC(=O)[O-].CCCCCCCC(=O)[O-].[Zn+2]`: “inactive”.
As to `C/C=C(\C)C(=O)OCc1ccccc1`, the Potency result was “inactive”.
Still for that read-out and setting: the entry for `O=C(O)c1c(Cl)cccc1Cl` is “inactive”.
The same measure, in the same setting: the entry for `CC(C)(C)c1ccc(C(=O)O)cc1` is “inactive”.
The same measure, in the same setting: next, `Cc1cccc(N(C)C(=S)Oc2ccc3c(c2)C2CCC3C2)c1` (stereo unspecified): “inactive”; `CCCCCOC(=O)CCCC`: “inactive”.
With `C1CCCC1`, the Potency entry was “inactive”.
Same read-out and setting: next, `Nc1ccc2cc(S(=O)(=O)O)cc(O)c2c1N=Nc1ccccc1C(F)(F)F`: “inactive”; `OCCCCCCCCCCCCBr`: “inactive”; `COc1cc(-c2ccc(N=C=O)c(OC)c2)ccc1N=C=O`: “inactive”.
With `C[n+]1ccn(Cc2ccccc2)c1`, the Potency result is “inactive”.
Consider `CSc1cnc(C)cn1`, for which the Potency result was “inactive”.
Same read-out and setting: next, `Clc1ccccc1C(c1ccccc1)(c1ccccc1)n1ccnc1`: “inactive”; `CC(C)CCCCCCCCCCCCCCC(=O)O`: “inactive”.
Still for that read-out and setting: the entry for `CCC(Cl)C(Cl)C(Cl)CC(Cl)C(Cl)C(C)Cl` (stereo unspecified) is “inactive”.
On to `O=C1c2ccccc2Cc2ccccc21`, for which the Potency entry is “inactive”.

A further assay shares this target. Briefly: qHTS assay to identify small molecule antagonists of the estrogen receptor beta (ER-beta) signaling pathway (AID 1259378; active = well fitted inhibition curve with a large enough effect in the signal ratio in the repeat runs, not every such curve was filed as active; the % refers to the signal ratio; also: potency is read from the fitted curve at half-maximal effect). To be noted: ER-beta-UAS-bla HEK293T, beta-lactamase FRET ratio, 16 h; series mostly up to 92.4 µM. An outline of the steps: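 Antagonist mode: compounds added to beta-lactamase reporter HEK293T ER-beta-UAS cells stimulated with E2 (1nM final), 16 hr at 37C. LiveBLAzer B/G FRET substrate, 2 hours room temperature, fluorescence read-out.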
`Cc1cc(N)c(S(=O)(=O)O)cc1Cl`: the Potency entry is “inactive”.
For `CCN(CC)CCNC(=O)c1c(C)[nH]c(/C=C2\C(=O)Nc3ccc(F)cc32)c1C`, the Potency was 33.5 µM (active).
On to `CC(C)(C)c1ccc(C(=O)CCCN2CCC(OC(c3ccccc3)c3ccccc3)CC2)cc1`, for which the Potency was 13.3 µM (active).
Take `Cc1cccc(N(C)C(=S)Oc2ccc3c(c2)C2CCC3C2)c1` (stereo unspecified): the Potency entry was “inactive”.
On to `C1CCCC1`, for which the Potency entry was “inactive”.
Consider `Nc1ccc2cc(S(=O)(=O)O)cc(O)c2c1N=Nc1ccccc1C(F)(F)F`, for which the Potency result is “inactive”.
`OCCCCCCCCCCCCBr`: the Potency was 55.3 µM (active).
The same measure, in the same setting: the entry for `C[n+]1ccn(Cc2ccccc2)c1` is “inactive”.
`CSc1cnc(C)cn1`: the Potency result was “inactive”.
With `CC(C)CCCCCCCCCCCCCCC(=O)O`, the Potency entry is “inactive”.

Tested on in another assay: not listed separately
Put plainly: qHTS assay to identify small molecule agonists of the androgen receptor (AR) signaling pathway in the presence of an antagonist - cell viability counter screen (AID 1259379; active = well fitted cell-killing curve with a large enough effect in the repeat runs; also: nearly all actives have a fitted effect of over 25% in size; also: potency is read from the fitted curve at half-maximal effect). To be noted: MDA-kb2 viability, CellTiter-Fluor, 16 h; series mostly up to 92.4 µM. The procedure, abridged:
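MDA-kb2 cells (MMTV-luciferase, AR/GR), 3,000/well, 5 h attachment, then 3.0 µM nilutamide (final) and compounds at 15 concentrations. Viability by CellTiter-Fluor fluorescence after 16 h at 37 °C, 0% CO2, in the reporter wells.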
Take `Cc1cc(N)c(S(=O)(=O)O)cc1Cl`: the Potency entry was “inactive”.
Take `CCN(CC)CCNC(=O)c1c(C)[nH]c(/C=C2\C(=O)Nc3ccc(F)cc32)c1C`: the Potency is 29.8 µM (active).
For the compound `CC(C)(C)c1ccc(C(=O)CCCN2CCC(OC(c3ccccc3)c3ccccc3)CC2)cc1`, the Potency is 29.8 µM (active).
Same read-out and setting: next, `CO[Si](CCCNc1ccccc1)(OC)OC`: “inactive”; `C=C(C)C(=O)OCC(O)COc1ccc(C(C)(C)c2ccc(OCC(O)COC(=O)C(=C)C)cc2)cc1` (stereo unspecified): 30.6 µM (active); `CCCCCCCCCCCC[N+](C)(C)CCCCCCCCCCCC`: 30.6 µM (active).
Still for that read-out and setting: next, `CCCCCCCC(=O)[O-].CCCCCCCC(=O)[O-].[Zn+2]`: “inactive”; `C/C=C(\C)C(=O)OCc1ccccc1`: “inactive”.
In the case of `O=C(O)c1c(Cl)cccc1Cl`, the Potency result is “inactive”.
On the same count and under the same terms, next, `Cc1cccc(N(C)C(=S)Oc2ccc3c(c2)C2CCC3C2)c1` (stereo unspecified): “inactive”; `CCN(C(=O)N(CC)c1ccccc1)c1ccccc1`: “inactive”; `O=C(Nc1cccc(Cl)c1)OCC#CCCl`: 54.5 µM (active).
On to `Oc1ccc2cc(SSc3ccc4cc(O)ccc4c3)ccc2c1`, for which the Potency is 61.2 µM (active) and 61.1 µM (active).
Regarding `CCCC/C=C/CCCCO`, the Potency result is “inactive”.
The same measure, in the same setting: the figure for `CCCCCCCC/C=C\CCCCCCCCOCCO` is 28.2 µM (active); for `Nc1c(Cl)cc(Cl)cc1Cl` it is “inactive”.
The same measure, in the same setting: next, `C/C=C1/C(=O)C[C@H]2[C@@H]3CCC4=CC(=O)CC[C@]4(C)[C@H]3CC[C@]12C`: 54.3 µM (active); `Nc1ccc2cc(S(=O)(=O)O)cc(O)c2c1N=Nc1ccccc1C(F)(F)F`: 30.6 µM (active); `COc1cccc(N)c1`: “inactive”.
On to `OCCCCCCCCCCCCBr`, for which the Potency entry was “inactive”.
The same measure, in the same setting: the figure for `[Cl][Au]([Cl])[Cl]` is 54.5 µM (active); for `COc1cc(-c2ccc(N=C=O)c(OC)c2)ccc1N=C=O` it is “inactive”; for `CSc1cnc(C)cn1` it is “inactive”.
In the case of `Clc1ccccc1C(c1ccccc1)(c1ccccc1)n1ccnc1`, the Potency is 30.6 µM (active) and inactive.
Consider `CC(C)CCCCCCCCCCCCCCC(=O)O`, for which the Potency entry is “inactive”.
The same measure, in the same setting: the entry for `O=C1c2ccccc2Cc2ccccc21` is “inactive”.
